Rows were chosen to be rich in hits. Some 2.6% of all compounds tested hit in one or more screens of this group.
Luciferase inh: firefly luciferase inhibition; P08659; purified firefly luciferase, luminescence, 8 min; Potency, µM (series often up to 57.1 µM), inactives show at the top dose activity change, negative = inhibition, hits mostly inhibitors; 2.2% of 72,000 active; AID 411; also: nearly all actives have a fitted effect of over 40% in size
Target sequence (P08659 whole entry, looked up): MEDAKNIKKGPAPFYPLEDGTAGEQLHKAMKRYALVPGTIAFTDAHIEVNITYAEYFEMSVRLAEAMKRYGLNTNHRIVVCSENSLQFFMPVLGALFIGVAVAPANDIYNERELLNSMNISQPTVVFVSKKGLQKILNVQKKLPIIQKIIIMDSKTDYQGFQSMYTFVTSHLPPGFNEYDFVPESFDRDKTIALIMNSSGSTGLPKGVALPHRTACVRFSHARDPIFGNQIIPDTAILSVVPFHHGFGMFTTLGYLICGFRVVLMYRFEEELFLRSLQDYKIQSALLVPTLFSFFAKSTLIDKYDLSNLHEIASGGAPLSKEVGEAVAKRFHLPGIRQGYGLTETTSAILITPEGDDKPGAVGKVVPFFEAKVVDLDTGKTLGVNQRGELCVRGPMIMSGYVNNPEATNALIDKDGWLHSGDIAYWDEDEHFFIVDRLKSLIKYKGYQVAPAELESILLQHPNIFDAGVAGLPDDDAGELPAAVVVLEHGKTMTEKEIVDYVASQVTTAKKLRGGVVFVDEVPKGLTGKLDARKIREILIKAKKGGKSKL
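Luminescence read-out after 8 min at room temperature; enzyme reaction used luciferin plus 10 uM ATP (linear range) in imidazole buffer pH 7.2 with KCl, MgCl2, Tween 20 and BSA. Each sample was run as a titration.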
p53ts 39C tox: kills p53ts cells at the nonpermissive temperature; H1299-p53A138V viability at 39C, ATP luminescence, 24 h; Potency, µM (series often up to 46.1 µM), for inactives: at the top dose activity change, negative = cell killing, most hits filed as cytotoxic; 1.5% of 130,000 active; AID 902; also: nearly all actives have a fitted effect of over 55% in size
p53ts 32C kill: cytotoxicity in p53ts cells at permissive temperature | AID 924 | Potency, µM (series often up to 46.1 µM), without a hit: top-dose activity change, negative = cytotoxicity, most hits filed as cytotoxic | 0.93% of 130,000 active | H1299-p53A138V at 32C, ATP luminescence viability, 24 h;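 also: 0% = DMSO and -100% = full killing by reference compound; nearly all actives have a fitted effect of over 55% in size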
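Viability by ATPlite luminescence after 24 h compound treatment (up to 46 uM) at the permissive 32C. Cells are H1299 carrying p53 A138V. Scale runs from DMSO basal to 100 uM tamoxifen as full kill; AC50 from Hill fits.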
Active calls of the source: *; ? = inconclusive; · = no result shown; [ ] = another dose, or the depositor's remark. Calls follow the shape of the dose curve; as a rule, active = well fitted curve in the direction sought with a large enough effect; inconclusive = small, poorly fitted or top-dose-only effect, or another doubt; inactive = no such curve, though single readings can be large; an effect the other way counts as inactive or inconclusive. Unless noted, % is scaled to controls: 0 for no effect and ±100 for the full control effect; potency is read from the fitted curve at half-maximal effect.

SMILES | Luciferase inh | p53ts 39C tox | p53ts 32C kill
CC1CCc2c(sc3nc(SCC(=O)NCc4ccco4)nc(N)c23)C1 (centres undefined) | 13µM* | ? | ?
Cc1ccc(-c2cc(C(=O)N3CCN(c4ccccc4)CC3)c3ccccc3n2)cc1C | · | 10µM* | 13µM*
COc1ccc2c(c1OC)C(=O)N1c3ccccc3COC21 (centres undefined) | 10µM* | 16µM* | 13µM*
O=C(O)CCC(=O)c1cccc2ccccc12 | 2% | 4% | -9%
COc1ccc(-c2nnc(SCC(=O)N(C)Cc3ccccc3)o2)cc1OC | · | -10% | 10%
COc1ccc(S(=O)(=O)NCCc2sc(-c3ccccc3)nc2C)cc1OC | · | ? | -2%
CC[C@]1(O)C[C@H]2CN(CCc3c([nH]c4ccccc34)[C@](C(=O)OC)(c3cc4c(cc3OC)N(C=O)[C@H]3[C@@](O)(C(=O)OC)[C@H](OC(C)=O)[C@@]5(CC)C=CCN6CC[C@]43[C@H]65)C2)C1 | 0% | 32µM* | ?
COc1ccc(N(CC(=O)Nc2cccc(C(C)=O)c2)S(=O)(=O)c2ccccc2)c(OC)c1 | · | 9% | 10%
Cn1c2ccccc2c2c(C(=O)NCC3CCCO3)cn(C3CCCC3)c(=O)c21 (centres undefined) | 13µM* | -10% | -9%
Cc1nc2cc(NC(=O)Nc3nccs3)ccc2n1C | 6.3µM* | 7.9µM* | 7.9µM*
CC(C)Cn1nc(NC(=O)C(C)(C)C)c2cc3ccccc3nc21 | -3%[25.5 µM] | · | ·
Cc1nc2cccnc2n1-c1cccc(C(=O)NCc2ccc(OC(C)C)cc2)c1 | · | -20% | -3%
CC1CN(C(=O)N2CCC(C(=O)NCc3ccco3)CC2)c2ccccc2O1 (centres undefined) | · | 9% | 20%
COc1ccc(NC(=O)Nc2ccc(C(=O)N3CCOCC3)cc2)cc1 | -1% | 1% | 5%
CN(Cc1ccco1)c1cc(-c2cccc(C#N)c2)ncn1 | 2%[2.29 µM] | -7% | 3%
Cc1cc(NC(=O)C2CCCN(S(=O)(=O)c3cn(C)cn3)C2)ccc1Br (centres undefined) | · | 7% | -6%
CC(C)CCNC(=O)c1nn(C)c2c1CSc1ccccc1-2 | · | -4% | -5%
O=C(NCCN1CCN(c2cccc(Cl)c2)CC1)C1COc2ccccc2C1 (centres undefined) | · | -10% | -1%
COc1ccc(C(=O)Nc2ccc3c(c2)OCCO3)cc1 | · | 7.1µM* | 6.3µM*
Cc1ccc(-n2nc3c(N4CCC(C(=O)NC(C)c5ccccc5)CC4)nnc(C)c3c2C)cc1 (centres undefined) | · | 16µM* | ?
CSc1ncc(Cl)c(C(=O)NCc2ccc(C)cc2)n1 | · | 2% | 12%
CN1CCN(c2ncc3ncc(=O)n(C4CC4)c3n2)CC1 | 2%[11.4 µM] | 14% | -1%
O=C(Nc1ccc([N+](=O)[O-])cc1Cl)c1cc(Cl)ccc1O | ? | 4µM* | ?
CCOc1ccccc1-c1noc(CSc2nnc(-c3ccccc3)n2-c2ccc(F)cc2)n1 | · | -10% | 18%
FC(F)(F)c1cc(-c2ccco2)nc(NCc2ccco2)n1 | -1% | -8% | 3%
SMILES | Luciferase inh | p53ts 39C tox | p53ts 32C kill
CCOc1ccc(N(CC)C(=O)c2cc3c(s2)-c2ccccc2OC3)cc1 | · | -6% | 10%
CCCC12CN3CC(CCC)(CN(C1)C3c1c(C)[nH]c(=O)[nH]c1=O)C2=O (centres undefined) | · | -20% | 0%
CC#C[C@@]1(O)CC[C@@H]2[C@@H]3CCC4=CC(=O)CCC4=C3[C@@H](c3ccc(N(C)C)cc3)C[C@]21C | -9% | · | ·
COc1ccc(Cn2nnc3c(=O)[nH]c(C4CCCN(C(=O)c5ccccc5)C4)nc32)cc1 (centres undefined) | 5% | ? | 1%
COc1cccc(-c2nnc(-c3ccc(C(F)(F)F)cc3)o2)c1 | · | -7% | -3%
COc1ccc(C(=O)NCCn2ccc3ccccc32)cc1OC | 10µM* | -7% | -13%
CC(C)c1ccc(Nc2c(-c3ccccn3)nc3ccccn23)cc1 | · | 16µM* | -21%
Cc1cccc(CS(=O)(=O)c2ncc(Cl)c(C(=O)Nc3nc4ccc(F)cc4s3)n2)c1 | · | 10µM* | 16µM*
CCOC(=O)c1ccc(NC(=O)Cc2ccc(-n3c(CC)nc4cccnc43)cc2)cc1 | · | -23% | -2%
CC1CCc2c(sc3nc(C4CC4)nc(SCC(=O)NCc4ccco4)c23)C1 (centres undefined) | -16% | 3% | -1%
CCOc1ccc(C2C(=O)N(C3CCCCC3)CC(=O)N2Cc2ccccc2OC)cc1OC (centres undefined) | · | -22% | 6%
CCCCN(C)CC(O)Cn1cc(/C=C/C(=O)c2ccc(C)cc2)c2ccccc21 (centres undefined) | · | 16µM* | ?
COc1cc2c(-c3ccc(C)cc3)nc3c(c(C)nn3-c3ccccc3)c2cc1OC | · | -2% | 6%
Cc1ccccc1Cn1c(CN2CCc3ccccc3C2)nc2c1c(=O)n(C)c(=O)n2C | -1% | 14% | 8%
COc1ccc(Nc2ncc(C(=O)N3CCN(c4cccc(Cl)c4)CC3)c3ccccc23)cc1 | · | -7% | 8%
Cc1cc(C)cc(Nc2ncc3c(n2)CCCC3=O)c1 | 13µM* | -21% | -20%
COc1ccccc1/C=N/Nc1nncc2ccccc12 | · | -8% | ?
CC(C)(C)OC(=O)N1CCC(c2c(C(=O)NCc3ccc(F)cc3)cnn2-c2ccc(F)cc2)CC1 | · | -1% | 26%
CCC(=O)N[C@@H]1CCc2cccc(OC)c2C1 | 25µM* | -7% | -1%
Cc1ccc(C2=N/C(=C/N3CCOCC3)C(=O)O2)cc1 | 20µM* | ? | -18%
O=C(Nc1ccc(N2CCOCC2)cc1)c1ccncc1 | · | 11% | -7%
Cc1ccc(-c2noc(C(C)NS(=O)(=O)c3ccc(C)cc3)n2)cc1 (centres undefined) | · | -21% | 12%
Cc1cc(C)cc(OCC(=O)NCCN2CCOCC2)c1 | 1% | -2% | -8%
CN(C)CCCSc1ccccc1NC(=O)/C=C\c1ccccc1 | -10% | -17% | -17%
Cc1oc(-c2ccc(Cl)cc2)nc1Cn1c(=O)cc(C)c2c(C)nn(-c3cccc(F)c3)c21 | · | -9% | 7%
SMILES | Luciferase inh | p53ts 39C tox | p53ts 32C kill
CCOC(=O)c1ccc2c(c1)N(Cc1ccc(F)cc1Cl)C(=O)c1ccccc1S2 | · | -23% | 2%
N=C1C(c2nc3ccccc3[nH]2)=C(O)CN1c1ccccc1 | -9% | -13% | -8%
c1ccc2c(c1)Cc1cc3cc4c(cc3nc1-2)OCO4 | · | 1.3µM* | 1µM*
CCCc1nn2cc(-c3ccc(C)c(C)c3)nc2s1 | · | 7.9µM* | 7.9µM*
CCOc1ccccc1Nc1nnc(-c2cc3cc(Cl)ccc3oc2=O)s1 | · | ? | 6%
CC(=O)c1cnc2c(-c3ccc(Cl)cc3)c(C)nn2c1C | · | 6% | -17%
CC(=O)c1c(C)[nH]c(C(=O)NCc2ccccn2)c1C | -1% | -12% | -19%
Cc1ccc(-c2csc3ncnc(Sc4nnc(CN5CCCCCC5=O)o4)c23)cc1 | -1% | ? | 25µM*
Cc1cccc(Cn2c(CN3CCC(C(=O)NCCc4ccccc4)CC3)cc3ccccc32)c1 | · | -19% | 3%
